Common to all, as to assay: DAPPL (digital affinity profiling via proximity ligation, sequencing); 10 mM Tris-HCl pH 7.5, 50 mM NaCl, 1 mM DTT, 4% glycerol, room temperature, 30 min; GST-TFs on glutathione beads, 16-mer random dsDNA library, 0.1% formaldehyde crosslink after washing; high values mean tight binding
One assay addresses T1, FLI1 (Homo sapiens, UniProt Q01543 1-452).
T1 sequence: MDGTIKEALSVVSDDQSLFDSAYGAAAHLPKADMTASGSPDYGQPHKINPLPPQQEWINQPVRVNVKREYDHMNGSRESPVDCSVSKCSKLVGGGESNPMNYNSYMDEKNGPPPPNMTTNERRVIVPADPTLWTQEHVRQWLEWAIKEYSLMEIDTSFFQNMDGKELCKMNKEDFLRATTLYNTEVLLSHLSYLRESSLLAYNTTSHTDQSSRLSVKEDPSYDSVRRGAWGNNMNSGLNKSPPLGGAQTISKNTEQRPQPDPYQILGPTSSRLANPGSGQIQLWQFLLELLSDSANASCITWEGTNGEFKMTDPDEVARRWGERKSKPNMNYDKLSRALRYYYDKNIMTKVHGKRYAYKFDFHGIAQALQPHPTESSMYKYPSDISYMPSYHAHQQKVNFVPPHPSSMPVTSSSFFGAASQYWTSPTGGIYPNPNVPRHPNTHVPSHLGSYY
To be noted: protein: recombinant; tags: N-terminal GST; dsDNA, one strand shown. The gist of the method: (§1)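 Sequencing on an Illumina NextSeq500 followed washing, crosslinking with 0.1% formaldehyde, proximity ligation (BsaI/T4 ligase, 1 h, 37 °C) and PCR amplification of pools that had been incubated for 30 min at room temperature with 200 nmole of a random double-stranded 16-mer DNA library in Tris/NaCl/DTT/glycerol buffer. Each pool held DNA-barcoded human transcription factors, expressed in yeast as GST fusions and captured on glutathione beads, plus a tag-only sample. Binding signal is a hexamer's read frequency for a factor divided by its frequency in the tag-only sample.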

For the next assay, the target named is T2, ELK1 (Homo sapiens, UniProt P19419 1-428).
T2 sequence: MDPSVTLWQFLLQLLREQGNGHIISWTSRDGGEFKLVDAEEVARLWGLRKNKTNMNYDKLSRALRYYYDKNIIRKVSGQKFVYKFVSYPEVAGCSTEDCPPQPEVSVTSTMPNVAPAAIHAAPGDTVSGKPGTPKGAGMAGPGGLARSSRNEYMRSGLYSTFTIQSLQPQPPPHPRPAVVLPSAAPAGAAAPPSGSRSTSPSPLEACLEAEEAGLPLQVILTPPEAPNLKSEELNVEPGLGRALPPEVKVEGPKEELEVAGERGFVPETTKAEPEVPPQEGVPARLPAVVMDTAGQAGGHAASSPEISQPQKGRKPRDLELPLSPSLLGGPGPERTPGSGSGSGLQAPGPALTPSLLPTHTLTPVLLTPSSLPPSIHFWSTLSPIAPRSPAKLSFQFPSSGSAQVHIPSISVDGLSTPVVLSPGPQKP
The note with it: protein: recombinant; tags: N-terminal GST; dsDNA, one strand shown. The gist of the method:
as §1

For a further assay, the target named is T3, GABPA (Homo sapiens, UniProt Q06546 1-454).
T3 sequence: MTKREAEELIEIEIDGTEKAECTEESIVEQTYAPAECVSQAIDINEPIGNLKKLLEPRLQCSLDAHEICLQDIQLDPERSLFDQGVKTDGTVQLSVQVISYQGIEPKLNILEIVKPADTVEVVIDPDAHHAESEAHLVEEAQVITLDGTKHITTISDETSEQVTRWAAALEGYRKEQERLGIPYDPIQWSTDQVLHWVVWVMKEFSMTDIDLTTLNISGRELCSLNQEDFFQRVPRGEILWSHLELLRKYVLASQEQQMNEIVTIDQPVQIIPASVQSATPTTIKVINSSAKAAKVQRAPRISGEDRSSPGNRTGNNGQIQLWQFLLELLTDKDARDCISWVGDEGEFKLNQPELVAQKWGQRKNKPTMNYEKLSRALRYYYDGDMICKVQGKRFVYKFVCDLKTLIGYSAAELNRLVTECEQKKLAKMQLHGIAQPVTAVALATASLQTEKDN
To be noted: protein: recombinant; tags: N-terminal GST; dsDNA, one strand shown. The gist of the method: as §1

The target in a further assay is T4, ERG (Homo sapiens, UniProt P11308 1-479).
T4 sequence: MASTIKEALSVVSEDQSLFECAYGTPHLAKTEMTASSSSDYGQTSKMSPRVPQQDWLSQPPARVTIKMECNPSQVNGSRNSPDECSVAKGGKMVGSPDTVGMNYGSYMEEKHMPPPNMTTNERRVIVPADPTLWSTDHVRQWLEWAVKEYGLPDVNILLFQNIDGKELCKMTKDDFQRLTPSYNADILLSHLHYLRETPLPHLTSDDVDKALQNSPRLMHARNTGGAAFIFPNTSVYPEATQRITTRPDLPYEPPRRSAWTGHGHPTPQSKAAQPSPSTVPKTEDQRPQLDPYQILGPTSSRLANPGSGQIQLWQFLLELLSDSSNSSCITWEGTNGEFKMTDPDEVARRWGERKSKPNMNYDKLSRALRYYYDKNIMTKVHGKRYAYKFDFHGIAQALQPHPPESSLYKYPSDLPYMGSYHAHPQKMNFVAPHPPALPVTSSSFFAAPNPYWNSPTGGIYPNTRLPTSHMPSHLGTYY
To be noted: protein: recombinant; tags: N-terminal GST; dsDNA, one strand shown. The gist of the method:
as §1

Another assay concerns the target ELF1 (Homo sapiens, UniProt P32519 1-619). The note with it: protein: recombinant; tags: N-terminal GST; dsDNA, one strand shown. The gist of the method:
as §1

A further assay deals with T5, EHF (Homo sapiens, UniProt Q9NZC4 1-300).
T5 sequence: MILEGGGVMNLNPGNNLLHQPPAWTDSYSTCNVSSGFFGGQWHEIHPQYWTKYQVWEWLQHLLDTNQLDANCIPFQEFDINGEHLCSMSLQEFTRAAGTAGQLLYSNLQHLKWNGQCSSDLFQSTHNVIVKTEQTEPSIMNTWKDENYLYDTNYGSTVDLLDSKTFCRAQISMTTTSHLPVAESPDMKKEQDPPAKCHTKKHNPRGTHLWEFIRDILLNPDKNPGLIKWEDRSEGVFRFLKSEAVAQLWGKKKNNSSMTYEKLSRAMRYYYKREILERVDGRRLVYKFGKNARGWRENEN
To be noted: protein: recombinant; tags: N-terminal GST; dsDNA, one strand shown. The gist of the method: as §1

A further assay concerns the target SPI1 (Homo sapiens, UniProt P17947 1-270). To be noted: protein: recombinant; tags: N-terminal GST; dsDNA, one strand shown. The gist of the method:
as §1

Another assay addresses SPIB (Homo sapiens, UniProt Q01892 1-262). To be noted: protein: recombinant; tags: N-terminal GST; dsDNA, one strand shown. The gist of the method:
as §1

In the next assay the target is T6, ELK3 (Homo sapiens, UniProt P41970 1-407).
T6 sequence: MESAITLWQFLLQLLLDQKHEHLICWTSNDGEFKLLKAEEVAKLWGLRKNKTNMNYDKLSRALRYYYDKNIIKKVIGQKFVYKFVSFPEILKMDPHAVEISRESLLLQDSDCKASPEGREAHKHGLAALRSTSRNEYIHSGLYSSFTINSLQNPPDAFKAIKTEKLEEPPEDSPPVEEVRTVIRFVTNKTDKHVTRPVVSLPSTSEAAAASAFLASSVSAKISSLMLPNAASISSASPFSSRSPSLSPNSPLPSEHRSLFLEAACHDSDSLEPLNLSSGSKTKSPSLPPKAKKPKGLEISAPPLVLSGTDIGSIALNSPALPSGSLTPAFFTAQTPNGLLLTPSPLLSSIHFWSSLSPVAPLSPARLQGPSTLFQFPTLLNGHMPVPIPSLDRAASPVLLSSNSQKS
The note with it: protein: recombinant; tags: N-terminal GST; dsDNA, one strand shown. The gist of the method:
as §1

A further assay has as its target T7, FEV (Homo sapiens, UniProt Q99581 1-238).
T7 sequence: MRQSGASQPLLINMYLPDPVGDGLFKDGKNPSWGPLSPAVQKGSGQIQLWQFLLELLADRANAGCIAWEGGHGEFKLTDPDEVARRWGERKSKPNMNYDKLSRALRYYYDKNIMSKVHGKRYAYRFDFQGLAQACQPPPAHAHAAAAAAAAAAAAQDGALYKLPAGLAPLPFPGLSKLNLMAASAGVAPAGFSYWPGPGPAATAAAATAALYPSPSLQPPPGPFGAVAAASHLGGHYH
The note with it: protein: recombinant; tags: N-terminal GST; dsDNA, one strand shown. The gist of the method:
as §1

Another assay addresses ETV5 (Homo sapiens, UniProt P41161 1-510). To be noted: protein: recombinant; tags: N-terminal GST; dsDNA, one strand shown. The gist of the method:
as §1

The target in another assay is HSF1 (Homo sapiens, UniProt Q00613 1-529). To be noted: protein: recombinant; tags: N-terminal GST; chain copies: 3; dsDNA, one strand shown. The gist of the method:
as §1

In another assay the target is T8, SPIC (Homo sapiens, UniProt Q8N5J4 1-248).
T8 sequence: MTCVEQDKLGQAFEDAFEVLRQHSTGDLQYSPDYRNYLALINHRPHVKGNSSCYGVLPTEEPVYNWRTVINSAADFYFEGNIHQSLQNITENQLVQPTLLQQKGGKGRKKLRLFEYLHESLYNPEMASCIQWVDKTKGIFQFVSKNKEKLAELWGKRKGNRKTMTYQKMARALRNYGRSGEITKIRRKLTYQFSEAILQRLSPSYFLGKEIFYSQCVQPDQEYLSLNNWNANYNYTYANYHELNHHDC
The note with it: protein: recombinant; tags: N-terminal GST; dsDNA, one strand shown. The gist of the method:
as §1

For the next assay, the target named is ELF4 (Homo sapiens, UniProt Q99607 1-663). To be noted: protein: recombinant; tags: N-terminal GST; dsDNA, one strand shown. The gist of the method: as §1
Another assay deals with T9, ELK4 (Homo sapiens, UniProt P28324-2 1-405).
T9 sequence: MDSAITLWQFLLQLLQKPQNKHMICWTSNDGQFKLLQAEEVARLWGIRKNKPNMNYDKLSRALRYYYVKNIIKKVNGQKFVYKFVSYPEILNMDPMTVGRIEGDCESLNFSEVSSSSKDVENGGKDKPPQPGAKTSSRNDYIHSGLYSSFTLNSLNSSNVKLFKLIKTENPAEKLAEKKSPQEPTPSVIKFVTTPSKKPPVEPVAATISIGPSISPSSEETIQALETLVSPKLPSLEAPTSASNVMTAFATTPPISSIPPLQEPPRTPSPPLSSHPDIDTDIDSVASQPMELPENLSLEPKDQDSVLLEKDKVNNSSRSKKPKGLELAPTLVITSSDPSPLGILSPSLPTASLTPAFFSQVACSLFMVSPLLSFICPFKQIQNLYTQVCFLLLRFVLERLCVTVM
The note with it: protein: recombinant; tags: N-terminal GST; dsDNA, one strand shown. The gist of the method:
as §1

A further assay addresses T10, ETV2 (Homo sapiens, UniProt O00321 1-342).
T10 sequence: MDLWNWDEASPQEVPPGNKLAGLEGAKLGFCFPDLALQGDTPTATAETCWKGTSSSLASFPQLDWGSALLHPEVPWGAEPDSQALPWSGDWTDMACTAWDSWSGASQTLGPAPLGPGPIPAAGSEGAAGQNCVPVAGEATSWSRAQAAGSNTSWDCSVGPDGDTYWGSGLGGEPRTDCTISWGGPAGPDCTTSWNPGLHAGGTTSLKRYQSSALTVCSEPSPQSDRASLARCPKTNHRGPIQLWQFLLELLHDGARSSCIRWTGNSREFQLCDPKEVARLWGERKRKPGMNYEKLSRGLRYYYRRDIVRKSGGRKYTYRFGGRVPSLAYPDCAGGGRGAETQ
The note with it: protein: recombinant; tags: N-terminal GST; dsDNA, one strand shown. The gist of the method: as §1

In the next assay the target is CRX (Homo sapiens, UniProt O43186 1-299). To be noted: protein: recombinant; tags: N-terminal GST; dsDNA, one strand shown. The gist of the method:
as §1

The next assay concerns the target ETV1 (Homo sapiens, UniProt P50549 1-477). The note with it: protein: recombinant; tags: N-terminal GST; dsDNA, one strand shown. The gist of the method:
as §1

ETV5, sequence (P41161 whole entry): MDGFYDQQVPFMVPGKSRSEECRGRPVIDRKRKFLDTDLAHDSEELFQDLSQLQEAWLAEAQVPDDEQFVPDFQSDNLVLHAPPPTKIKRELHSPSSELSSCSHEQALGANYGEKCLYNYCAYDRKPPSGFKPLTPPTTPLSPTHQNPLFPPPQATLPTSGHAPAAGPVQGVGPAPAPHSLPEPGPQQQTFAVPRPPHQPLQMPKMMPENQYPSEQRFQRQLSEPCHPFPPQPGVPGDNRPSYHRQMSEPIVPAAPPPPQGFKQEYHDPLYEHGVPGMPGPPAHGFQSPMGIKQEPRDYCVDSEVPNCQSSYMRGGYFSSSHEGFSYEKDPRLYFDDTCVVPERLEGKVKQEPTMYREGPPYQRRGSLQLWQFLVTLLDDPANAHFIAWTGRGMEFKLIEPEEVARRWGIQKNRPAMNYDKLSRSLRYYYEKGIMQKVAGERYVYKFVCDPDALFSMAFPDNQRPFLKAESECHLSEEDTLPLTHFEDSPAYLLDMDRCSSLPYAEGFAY
ELF1, sequence (P32519 whole entry): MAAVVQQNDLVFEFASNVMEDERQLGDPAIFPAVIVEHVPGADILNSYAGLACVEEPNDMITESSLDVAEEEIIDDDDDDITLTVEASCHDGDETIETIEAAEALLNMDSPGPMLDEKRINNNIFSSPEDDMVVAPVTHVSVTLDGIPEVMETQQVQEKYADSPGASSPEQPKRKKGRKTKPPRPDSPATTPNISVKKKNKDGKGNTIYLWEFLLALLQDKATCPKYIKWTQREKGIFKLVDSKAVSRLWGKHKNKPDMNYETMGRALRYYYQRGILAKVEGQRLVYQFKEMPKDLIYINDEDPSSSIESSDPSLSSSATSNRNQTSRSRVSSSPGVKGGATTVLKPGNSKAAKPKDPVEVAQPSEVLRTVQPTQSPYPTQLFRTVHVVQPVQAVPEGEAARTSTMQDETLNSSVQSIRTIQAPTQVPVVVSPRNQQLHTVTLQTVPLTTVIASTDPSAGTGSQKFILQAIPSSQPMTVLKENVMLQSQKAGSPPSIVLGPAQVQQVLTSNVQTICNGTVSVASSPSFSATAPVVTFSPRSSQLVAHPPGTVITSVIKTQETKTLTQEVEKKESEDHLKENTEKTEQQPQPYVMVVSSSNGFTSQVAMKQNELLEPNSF
SPIB, sequence (Q01892 whole entry): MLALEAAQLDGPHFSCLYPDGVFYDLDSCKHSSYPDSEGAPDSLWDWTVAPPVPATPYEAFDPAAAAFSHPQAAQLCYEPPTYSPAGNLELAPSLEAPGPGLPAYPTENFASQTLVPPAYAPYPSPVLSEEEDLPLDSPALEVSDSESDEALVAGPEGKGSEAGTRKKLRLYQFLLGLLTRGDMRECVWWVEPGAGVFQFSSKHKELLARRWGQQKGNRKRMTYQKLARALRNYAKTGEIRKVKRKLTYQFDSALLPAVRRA
HSF1, sequence (Q00613 whole entry): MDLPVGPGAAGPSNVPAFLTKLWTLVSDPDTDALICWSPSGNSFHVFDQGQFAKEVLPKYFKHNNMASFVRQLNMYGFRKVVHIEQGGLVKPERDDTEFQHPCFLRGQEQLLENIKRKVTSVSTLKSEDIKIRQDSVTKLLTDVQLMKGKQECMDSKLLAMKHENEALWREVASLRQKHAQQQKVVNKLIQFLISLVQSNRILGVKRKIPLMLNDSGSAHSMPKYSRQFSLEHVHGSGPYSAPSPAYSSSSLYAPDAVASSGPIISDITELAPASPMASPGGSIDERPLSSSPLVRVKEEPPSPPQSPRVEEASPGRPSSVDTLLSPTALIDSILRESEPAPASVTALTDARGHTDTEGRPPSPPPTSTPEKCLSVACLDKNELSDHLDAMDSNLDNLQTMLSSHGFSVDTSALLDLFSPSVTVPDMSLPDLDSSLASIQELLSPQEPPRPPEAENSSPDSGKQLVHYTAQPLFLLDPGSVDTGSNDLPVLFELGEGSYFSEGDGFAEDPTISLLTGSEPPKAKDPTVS
ELF4, sequence (Q99607 whole entry): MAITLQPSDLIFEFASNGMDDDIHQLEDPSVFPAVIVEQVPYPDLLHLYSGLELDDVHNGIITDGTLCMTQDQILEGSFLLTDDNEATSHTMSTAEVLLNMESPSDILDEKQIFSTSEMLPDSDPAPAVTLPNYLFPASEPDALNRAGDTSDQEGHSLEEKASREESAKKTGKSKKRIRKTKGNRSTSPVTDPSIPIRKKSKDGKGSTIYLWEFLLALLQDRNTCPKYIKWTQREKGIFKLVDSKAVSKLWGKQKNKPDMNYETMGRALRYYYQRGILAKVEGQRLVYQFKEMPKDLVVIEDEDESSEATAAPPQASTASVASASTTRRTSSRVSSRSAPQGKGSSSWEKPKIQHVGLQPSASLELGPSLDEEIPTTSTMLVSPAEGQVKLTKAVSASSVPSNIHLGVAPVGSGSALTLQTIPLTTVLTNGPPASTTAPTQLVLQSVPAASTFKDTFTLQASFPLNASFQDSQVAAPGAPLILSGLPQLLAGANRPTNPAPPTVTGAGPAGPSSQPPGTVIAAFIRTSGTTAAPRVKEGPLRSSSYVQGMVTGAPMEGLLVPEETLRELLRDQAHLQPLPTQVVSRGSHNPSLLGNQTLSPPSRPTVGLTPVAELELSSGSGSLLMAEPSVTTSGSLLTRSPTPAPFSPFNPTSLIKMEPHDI
ETV1, sequence (P50549 whole entry): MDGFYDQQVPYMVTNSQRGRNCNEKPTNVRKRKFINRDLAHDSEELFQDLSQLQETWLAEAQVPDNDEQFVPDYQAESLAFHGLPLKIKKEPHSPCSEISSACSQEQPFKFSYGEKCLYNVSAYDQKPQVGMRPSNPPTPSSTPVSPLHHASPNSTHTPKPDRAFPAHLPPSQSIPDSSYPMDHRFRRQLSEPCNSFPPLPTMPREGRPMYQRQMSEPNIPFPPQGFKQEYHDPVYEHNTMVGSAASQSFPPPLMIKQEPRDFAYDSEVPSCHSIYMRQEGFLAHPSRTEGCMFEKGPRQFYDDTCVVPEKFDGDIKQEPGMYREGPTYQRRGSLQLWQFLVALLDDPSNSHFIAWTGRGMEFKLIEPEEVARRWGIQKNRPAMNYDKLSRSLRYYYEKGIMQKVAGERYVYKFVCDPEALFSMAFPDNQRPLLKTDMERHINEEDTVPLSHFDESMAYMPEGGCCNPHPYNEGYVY
CRX, sequence (O43186 whole entry): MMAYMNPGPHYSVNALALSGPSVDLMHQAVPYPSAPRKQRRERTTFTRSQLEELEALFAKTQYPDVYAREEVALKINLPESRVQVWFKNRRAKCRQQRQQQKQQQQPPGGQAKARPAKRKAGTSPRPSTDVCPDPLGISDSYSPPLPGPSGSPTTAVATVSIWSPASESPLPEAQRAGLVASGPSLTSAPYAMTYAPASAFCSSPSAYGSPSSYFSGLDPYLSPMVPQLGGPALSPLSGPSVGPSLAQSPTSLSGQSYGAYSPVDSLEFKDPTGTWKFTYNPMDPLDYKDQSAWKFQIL

Turning to CCACGA, the binding signal with FLI1 is 1.18 fold enrichment (6-mer frequency, TF over GST control); with ELK1, 1.17 fold enrichment (6-mer frequency, TF over GST control); in the assay with GABPA it was 1.19 fold enrichment (6-mer frequency, TF over GST control); with ERG, 1.12 fold enrichment (6-mer frequency, TF over GST control); with ELF1, 1.1 fold enrichment (6-mer frequency, TF over GST control); with EHF it was 1.23 fold enrichment (6-mer frequency, TF over GST control). Besides, the binding signal was 1.12 fold enrichment (6-mer frequency, TF over GST control) with SPI1; 1.06 fold enrichment (6-mer frequency, TF over GST control) with SPIB; 1.16 fold enrichment (6-mer frequency, TF over GST control) with ELK3; 1.11 fold enrichment (6-mer frequency, TF over GST control) with FEV; 1.02 fold enrichment (6-mer frequency, TF over GST control) with ETV5; 1.12 fold enrichment (6-mer frequency, TF over GST control) with HSF1. Moreover, the binding signal with SPIC is 1.17 fold enrichment (6-mer frequency, TF over GST control); with ELF4, 1.1 fold enrichment (6-mer frequency, TF over GST control); with ELK4, 1.18 fold enrichment (6-mer frequency, TF over GST control); in the assay with ETV2, 1.09 fold enrichment (6-mer frequency, TF over GST control); with CRX, 1 fold enrichment (6-mer frequency, TF over GST control); with ETV1, 1.02 fold enrichment (6-mer frequency, TF over GST control).
